# “And” between values parts separate entries of the source, which are not always exact repeats. Equal entries are not always repeated. Inconclusive results are not listed. Where a call stands in place of a potency, no number is given. Unmarked numbers belong to inactive results. The source made the active and inactive calls. Calls follow the shape of the dose curve; as a rule, active = well fitted curve in the direction sought with a large enough effect in the repeat runs; inconclusive = weak or mixed curves; inactive = no such curve, though single readings can be large; an effect the other way counts as inactive or inconclusive.
# Legend:
# [1] = A CellTox Green Cytotoxicity Assay to monitor cytotoxicity in HEK293 cells - 40 hour (AID 1224871); also: nearly all actives have a fitted effect of over 45% in size; also: potency is read from the fitted curve at half-maximal effect
# In short: (§1)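 Read-out: fluorescence of a cell-impermeant cyanine dye staining DNA of dead cells, proportional to cytotoxicity. HEK293, 600 cells/well with reagent, compound (23 nL DMSO) added after 5 h; reads at 0, 8, 16, 24, 32, 40 h.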
# [2] = qHTS RealTime-Glo MT Cell Viability Assay in HEK293 cells - 40 hour (AID 1224874); settings: RealTime-Glo luminescence; max response: active compounds read low; also: nearly all actives have a fitted effect of over 50% in size; also: potency is read from the fitted curve at half-maximal effect
# In short: (§2)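 Luminescence readout at each listed time point; HEK293, 600 cells/well, RealTime-Glo MT reagent added with cells; compounds pinned (23 nL in DMSO) after 5 h at 37 C; continuous culture at 37 C.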
# [3] = A CellTox Green Cytotoxicity Assay to monitor cytotoxicity in HEK293 cells - 24 hour (AID 1224875); also: nearly all actives have a fitted effect of over 45% in size; also: potency is read from the fitted curve at half-maximal effect
# In short: as §1
# [4] = A CellTox Green Cytotoxicity Assay to monitor cytotoxicity in HepG2 cells - 16 hour (AID 1224876); also: nearly all actives have a fitted effect of over 45% in size; also: potency is read from the fitted curve at half-maximal effect
# In short: (§3)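 HepG2, 600 cells/well premixed w/ CellTox Green; 5 h settle, 37 C/5% CO2; pintool cpd add (DMSO); 37 C, 40 h; fluorescence read at 0, 8, 16, 24, 32, 40 h.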
# [5] = A CellTox Green Cytotoxicity Assay to monitor cytotoxicity in HepG2 cells - 24 hour (AID 1224878); also: nearly all actives have a fitted effect of over 45% in size; also: potency is read from the fitted curve at half-maximal effect
# In short: as §3
# [6] = A CellTox Green Cytotoxicity Assay to monitor cytotoxicity in HepG2 cells - 40 hour (AID 1224879); also: nearly all actives have a fitted effect of over 40% in size; also: potency is read from the fitted curve at half-maximal effect
# In short: as §3
# [7] = qHTS RealTime-Glo MT Cell Viability Assay in HepG2 cells - 32 hour (AID 1224877); also: nearly all actives have a fitted effect of over 55% in size; also: potency is read from the fitted curve at half-maximal effect
# In short: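 Luminescence read-out: viable HepG2 cells reduce a prosubstrate to a NanoLuc substrate, giving a signal proportional to live cell number. Reads taken at 0, 8, 16, 24, 32 and 40 h of compound exposure at 37 C.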
# [8] = qHTS RealTime-Glo MT Cell Viability Assay in HEK293 cells - 0 hour (AID 1224880); also: nearly all actives have a fitted effect of over 45% in size; also: potency is read from the fitted curve at half-maximal effect
# In short: as §2
# [9] = qHTS RealTime-Glo MT Cell Viability Assay in HEK293 cells - 16 hour (AID 1224872); also: top concentration of the series differs between compounds; nearly all actives have a fitted effect of over 50% in size
# In short: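 Nonlytic real-time viability readout: viable cells convert prosubstrate to NanoLuc substrate, giving luminescence proportional to live cell number. HEK293, 600 cells/well, compound added after 5 h, continuous culture at 37 C.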
# [10] = qHTS RealTime-Glo MT Cell Viability Assay in HepG2 cells - 8 hour (AID 1224873); also: nearly all actives have a fitted effect of over 55% in size
# In short: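 Real-time viability: cells seeded at 600 per well together with NanoLuc and cell-permeant prosubstrate, compounds added after 5 h incubation. Luminescence tracked at 0, 8, 16, 24, 32 and 40 h of exposure.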
Structure (SMILES),Potency [1],Potency [2],Potency [3],Potency [4],Potency [5],Potency [6],Potency [7],Potency [8],Potency [9],Potency [10],max response [2] [%]
NNc1nc(-c2ccc([N+](=O)[O-])cc2)cs1,inactive,24.5 µM (active),inactive,inactive,inactive,inactive,,,,,
CCCCCCCCOc1ccccc1C(=O)Nc1ccc(C(=O)OCC[N+](C)(CC)CC)cc1,26.8 µM (active),21.3 µM (active),23.9 µM (active),23.9 µM (active),26.8 µM (active),23.9 µM (active),,,,,
Cc1[nH]cnc1C[C@H]1CCc2c(C)c3ccccc3n2C1=O,47.8 µM (active),23.9 µM (active),47.8 µM (active),38 µM (active),38 µM (active),33.8 µM (active),42.6 µM (active),inactive,,,
CCC1OCC(COc2ccc(Oc3ccccc3)cc2)O1 (stereo not drawn),inactive,,inactive,inactive,inactive,inactive,inactive,,,,
CC(=O)S[C@@H]1CC2=CC(=O)CC[C@]2(C)[C@H]2CC[C@@]3(C)[C@@H](CC[C@@]34CCC(=O)O4)[C@H]12,inactive,,inactive,inactive,,54.9 µM (active),,inactive,,,
NNc1nc(-c2ccccc2)cs1,inactive,,inactive,inactive,inactive,inactive,inactive,inactive,,,
COC(=O)C1=C(C)NC(C)=C(C(=O)OCCc2ccc(N3CCN(C(c4ccccc4)c4ccccc4)CC3)cc2)C1c1cccc([N+](=O)[O-])c1 (stereo not drawn),,,inactive,inactive,inactive,inactive,inactive,inactive,inactive,inactive,0.767
O=c1[nH]sc2cc(Cl)ccc12,inactive,,inactive,,,,,,,,
N/C(=N\N=C\c1ccc(Cl)cc1)N/N=C/c1ccc(Cl)cc1,23.9 µM (active),,23.9 µM (active),21.3 µM (active),21.3 µM (active),23.9 µM (active),,,,,
COc1ccc(-c2ccc3cc(C(=O)O)ccc3c2)cc1C12CC3CC(CC(C3)C1)C2,inactive,4.77 µM (active),inactive,,23.9 µM (active),19 µM (active),,inactive,,,
CCCC1O[C@@H]2C[C@H]3[C@@H]4CCC5=CC(=O)C=C[C@]5(C)[C@H]4[C@@H](O)C[C@]3(C)[C@]2(C(=O)CO)O1 (stereo partly drawn),inactive,24.6 µM (active) and 43.6 µM (active),inactive,inactive,inactive,49 µM (active),inactive,30.9 µM (active),,,

# — PubChem BioAssay (Tox21)
